Assay outcomes (PubChem BioAssay)
KLK7 zymogen act: activators of human kallikrein-7 zymogen; P49862; purified proKLK7, EDANS-DABCYL substrate fluorescence; 100% is mature enzyme control, 0% vehicle; activation, % at 7 µM; actives 0.9% (n = 370,000); AID 652039;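 active means activation above the mean of all tested compounds plus 3 SD, computed per campaign excluding outliers beyond control limits, cut at about 13% in these data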
Target sequence (P49862 whole entry, looked up): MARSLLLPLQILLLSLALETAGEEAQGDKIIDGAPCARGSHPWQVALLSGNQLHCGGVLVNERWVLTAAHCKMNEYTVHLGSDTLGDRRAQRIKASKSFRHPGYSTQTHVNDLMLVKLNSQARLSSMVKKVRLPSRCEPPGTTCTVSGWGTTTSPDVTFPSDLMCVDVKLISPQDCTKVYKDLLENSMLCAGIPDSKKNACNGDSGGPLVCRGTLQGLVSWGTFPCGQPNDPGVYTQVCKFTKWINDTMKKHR
GAA850 FXN act: activators of GAA850 frataxin (FXN) promoter; activation, % at 6 µM; HEK293 lucGAA850 FXN promoter luciferase reporter, 24 h; percent of 10 µM SAHA response; actives 0.56% (n = 360,000);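 active means activation above the average of all compounds screened plus 3 SD, cutoff fixed separately per campaign, cut at about 7.5% in these data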
FAS TE block: blocks the thioesterase domain of human fatty acid synthase; P49327; recombinant FAS-TE, OMFH fluorogenic substrate, fluorescence endpoint; inhibition, % at 15 µM; actives 0.67% (n = 360,000); AID 602261;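 active means compounds whose normalised, plate-corrected inhibition of enzyme fluorescence in the single-dose primary screen is 50% or more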
SMARCA2 act: SMARCA2 function activation, primary screen; actives 1% (n = 370,000); activation, % at 9.1 µM; AID 652017; MG213 cells, MMTV-luciferase reporter, dexamethasone, overnight; in the data active means activation above about 7.8%
proKLK7 act conf: confirmation of human kallikrein-7 zymogen activators. purified proKLK7, EDANS-DABCYL substrate fluorescence; scaled: vehicle 0, mature enzyme 100. actives 68% (n = 3,200). activation, % at 7 µM. AID 686949. shares compounds with KLK7 zymogen act;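 active means activation, as change over the incubation, above the mean of all tested compounds plus 3 SD, cut at about 13% in these data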
EDANS-DABCYL int: optically interferes with EDANS-DABCYL signal, flagging KLK7 hits. shares compounds with KLK7 zymogen act. EDANS-DABCYL substrate fluorescence interference, no enzyme, 4 h; solvent 0%, active enzyme control 100%. activation, % at 7 µM. actives 80% (n = 3,200);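 active means activation above the all-compound mean plus 3 SD, ignoring values outside control-based bounds, cut at about 4.8% in these data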;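 further: value is the 4 h activation minus the activation read at time zero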
K7 EDANS ctr: EDANS fluorescence interference in dose response, no enzyme | actives 20% (n = 250) | EDANS-DABCYL peptide fluorescence interference | AID 720493 | shares compounds with KLK7 zymogen act | EC50, µM;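 active means compounds that raise the fluorescence signal in this interference counterscreen, with EC50 at or below 10 µM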;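 further: intact quenched peptide substrate alone read at 355 nm excitation and 520 nm emission; signal is fluorescence gain from T0 to T4 after four hours at room temperature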
Large screens that a line does not name were inactive (follow-up assays come after a bar, where shown). The list is not random: actives were taken first. Their share in the collection is about 2.9%.

CCOc1ccc(Nc2nc(N)nc(CN(C)C3CCCCC3)n2)cc1	none
Cc1ccc(C(=O)OC(C(=O)Nc2ccc(Cl)cc2C(F)(F)F)c2ccccc2)cc1 (centres undefined)	none
CC(C)NC(=O)COc1ccc2c(c1)C(=O)CC(C)(C)O2	KLK7 zymogen act 36.7 | proKLK7 act conf 80.6 | EDANS-DABCYL int 84.7
CCCN1CCN(C(=O)c2cc3c(s2)-c2ccccc2OC3)CC1	KLK7 zymogen act 66 | proKLK7 act conf inactive | EDANS-DABCYL int 84
Cc1ccc(-c2cc(C(=O)OC3CCOC3=O)c3ccccc3n2)c(C)c1 (centres undefined)	none
COc1ccc(-c2oc3c4c2C(=O)OCCOC4CCC3)cc1 (centres undefined)	KLK7 zymogen act 14.9 (no result: GAA850 FXN act) | proKLK7 act conf inactive | EDANS-DABCYL int 7.8
CCOC(=O)COc1ccc2c(c1)C(=O)CC1(CCCCC1)O2	KLK7 zymogen act 23.6 | proKLK7 act conf 13.5 | EDANS-DABCYL int 10.3 | K7 EDANS ctr inactive
COc1ccc(OC)c(/C=N/n2c(COc3ccccc3)n[nH]c2=S)c1	KLK7 zymogen act 20 | proKLK7 act conf 43 | EDANS-DABCYL int 37
CC(C)(C)Cc1nnc(NS(C)(=O)=O)s1	none
O=C(Nc1ccc2[nH]c(=O)[nH]c2c1)c1c(F)c(F)c(F)c(F)c1F	KLK7 zymogen act 19 | proKLK7 act conf 29 | EDANS-DABCYL int 22 | K7 EDANS ctr inactive
CN1CCN(C(=O)C2=C[C@@H](c3ccc(Br)cc3)C[C@@H](OCc3ccc(CO)cc3)O2)CC1	none
CCC1(C)Cc2ccccc2-c2nc(NCCO)n(-c3ccccc3)c(=O)c21 (centres undefined)	KLK7 zymogen act 26.3 | proKLK7 act conf inactive | EDANS-DABCYL int inactive
O=C(Nc1ccccc1C(=O)NCCCN1CCOCC1)c1ccccc1	none
CC(=O)N(C(C)=O)c1ncnc2c1c(-c1ccc(Cl)cc1)nn2C(C)(C)C	KLK7 zymogen act 27 | proKLK7 act conf 27 | EDANS-DABCYL int 30
Cc1cccn2c(=O)c3cc(C(=O)NC4CCS(=O)(=O)C4)sc3nc12 (centres undefined)	KLK7 zymogen act 21.7 | proKLK7 act conf 52.7 | EDANS-DABCYL int 42.6 | K7 EDANS ctr inactive
CCOc1cccc(-c2cnc3cccnn23)c1	KLK7 zymogen act 41 | proKLK7 act conf 37 | EDANS-DABCYL int 33
O=C(CNS(=O)(=O)c1ccc(F)cc1)N1CCN(c2ccccn2)CC1	none (no result: GAA850 FXN act, FAS TE block)
Nc1cccc(C(=O)OCC(=O)c2ccccc2)c1	none
CCn1c(C)nc2cc(C(=O)NNC(=O)c3ccc(C)cc3)ccc21	none
CN1CCSc2ccc(C(=O)NCc3ccccc3F)cc21	KLK7 zymogen act 29 | proKLK7 act conf 31 | EDANS-DABCYL int 13 | K7 EDANS ctr inactive
O=C(NN1CCOCC1)c1cc(-c2ccncc2)nc2ccccc12	none
NC(=O)Cn1cc(/C=N\NS(=O)(=O)c2ccc(F)cc2)c2ccccc21	none
COc1cccc(N2CCN(C(=O)c3cc4c(s3)-c3ccccc3OC4)CC2)c1	KLK7 zymogen act 24 | proKLK7 act conf inactive | EDANS-DABCYL int 21
COc1ccc(-c2nnc(-c3cc(OC)c(OC)c(OC)c3)o2)cc1OC	none
COc1cc2c(cc1OC)CN(Cc1cc(=O)n3c(-c4ccccc4)csc3n1)CC2	KLK7 zymogen act 32.8 | proKLK7 act conf inactive | EDANS-DABCYL int inactive
Cc1ccc(-c2nn(-c3ccccc3)cc2C=C2SC(=S)N(CCS(=O)(=O)O)C2=O)cc1	none
Cc1ccc(NC(=O)Cn2nc(C)c([N+](=O)[O-])c2C)cc1C	none
Cc1cc(C)c2nc(NNC(=O)c3cc(-c4cccs4)nc4ccccc34)sc2c1	KLK7 zymogen act 13 | proKLK7 act conf inactive | EDANS-DABCYL int 12
COc1ccc2c(c1)OCC(O)(c1ccccc1)C2=O (centres undefined)	none
COc1ccc(C2C3=C(CCCC3=O)N(CC(=O)O)C3=C2C(=O)CCC3)cc1Cl	KLK7 zymogen act 27 | proKLK7 act conf 26 | EDANS-DABCYL int 34
COc1ccc(NC2=C(NC(C)=O)C(=O)c3ccccc3C2=O)cc1	none
Cc1cc(C)cc(NC(=O)c2cc3c(=O)n4ccccc4nc3s2)c1	none
CCN1CCSc2ccc(C(=O)NCc3ccccc3C)cc21	KLK7 zymogen act 20 | proKLK7 act conf inactive | EDANS-DABCYL int inactive
O=C(NC1CC1)c1ccc(-c2cnc3cccnn23)cc1	KLK7 zymogen act 77 | proKLK7 act conf 83 | EDANS-DABCYL int 79
